This is part of a sample that, as a whole, favours compounds with a hit. Of some 83,000 tested, about 20% had one in any assay.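 Method: cells in 96-well plates; compound added at one concentration; 48 h incubation; percent growth measured; values under 10 scored active.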 The source made the active and inactive calls.

The results in this text go back to PubChem BioAssay (NCI).

This test has as its system HL-60(TB) leukemia. Nature of the test: NCI-60 one-dose screen, 48 h (100 = growth as untreated, 0 = no growth, -100 = all killed). Particulars: 10 µM unless noted.
In the case of `CCCCCCCCn1ccc2cc(NC(=O)Cn3cc(CN4CCC(C)CC4)nn3)ccc21`, the growth was -22.4% (active). Regarding `c1ccc(-c2n(Cc3ccc4ccccc4c3)c3ccccc3[n+]2Cc2ccc3ccccc3c2)cc1`, the growth was -49.3% (active).

For the compound `Cc1ccc(-c2n[nH]c(=O)c3noc(-c4ccc(C)cc4)c23)cc1`, the growth is 6.11% (active). Next, `CN(C)CCCN(c1nc(C(Cl)(Cl)Cl)ns1)c1nc(C(Cl)(Cl)Cl)ns1`: 24.4% (inactive). In the case of `CCN(CC)C(CC(=O)c1ccccc1)C(=O)c1ccccc1` (centres undefined), the growth is 63.5% (inactive). Next, `CN(C)CC(CN(C)C)C(O)c1ccccc1` (centres undefined): 99.8% (inactive); `Cc1cc(Cl)ccc1Nc1nc(C(F)(F)F)ccc1C(=O)N/N=C/c1c(Cl)cccc1Cl`: -26.8% (active). For `CC1CC(C(C)(C)C)C(=O)C(C(C)(C)C)C1` (centres undefined) the value was 107% (inactive); for `CSCCC1NC(=O)C(C(C)=Nc2ccccc2)=C1O` (centres undefined), 117% (inactive). Next, `CSc1nc2ncnc(SC)c2[nH]1`: 118% (inactive); `Clc1ccc(CNc2ccc3nc(CCC4CCCCC4)[nH]c3c2)cc1`: 24.8% (inactive). For the compound `O=C(NCCO)C(F)(F)F`, the growth is 103% (inactive). In the case of `COc1cc(C(=O)NC(=S)Nc2ccc3ccccc3c2)cc(OC)c1OC`, the growth was 97.1% (inactive). For `Cc1nc2c(ccc3ccccc32)s1` the value was 84.2% (inactive). For `C=C(C)[C@@H]1CC[C@]2(C(=O)NC3CCCCC3)CC[C@]3(C)[C@H](CC[C@@H]4[C@@]5(C)CCC(=O)C(C)(C)[C@@H]5CC[C@]43C)[C@@H]12` the value was 76.6% (inactive). Next, `O=S(=O)(O)c1cccc(Nc2ccc3ccccc3c2)c1`: 89.9% (inactive). On to `COc1ccc2[nH]c(O)c(/C=c3/cc4c(c(-c5ccc(F)c(OC)c5)n3)=Nc3ccccc3-4)c2c1`, for which the growth was 47% (inactive).

For `c1ccc(Nc2nc3c(s2)CCc2c[nH]cc2-3)nc1`, the growth was 2.15% (active). Consider `O=C1CCC/C=C\C[C@H]2C=CC(=O)/C2=C/C[C@H](CCc2cccc(C(F)(F)F)c2)O1`, for which the growth is -25.5% (active). With `C[C@]12CC[C@@H]3c4ccc(O)cc4CC[C@H]3[C@@H]1C[C@H](O)C2`, the growth was 52% (inactive).

Take `COc1ccc(-c2nc(Nc3cc(C)[nH]n3)c3ccccc3n2)cc1`: the growth is 41.4% (inactive). In the case of `COc1ccc2occ(C3=C(c4c[nH]c5ccccc45)C(=O)NC3=O)c2c1`, the growth is 20.8% (inactive). As for `CCCOCc1cn[nH]n1`, the growth is 105% (inactive).

As for `CC1=CC(=O)CC(C)(C)[C@@]1(O)/C=C/[C@@H](C)O`, the growth is 110% (inactive).

As for `CS(=O)(=O)N(c1cc(-c2ccc3ncnc(Nc4ccc(F)c(Cl)c4)c3c2)cnc1Cl)S(C)(=O)=O`, the growth is 20.4% (inactive). In the case of `O=C(/C=C/c1ccccc1)n1c(-c2ccccc2)nc2ccccc21`, the growth was 101% (inactive). Next, `CCCC(=O)NNc1[nH]c(-c2ccc(OC)cc2)cc1C(=O)OCC`: -27.7% (active); `C[n+]1c(/C=C/c2ccc([N+](=O)[O-])cc2)ccc2ccccc21`: 99.3% (inactive).

As for `CCCCC1CCc2cccc3c(SCC(=O)N(C)c4ccc(Cl)cc4)cc[n+]1c23` (centres undefined), the growth was 91.4% (inactive). For `CCn1cc(C2NC(=O)c3cc(F)ccc3N2)c2cccc(Cl)c21` (centres undefined) the value was -50% (active). As for `COc1ccc(-c2nc(-c3ccccc3)c(-c3ccccc3)n2C2CC2)cc1OC1CCCCC1`, the growth is 30% (inactive). Consider `C#Cc1ccc(-n2c(/C=C/c3ccc(O)c(OC)c3)nc3ncccc3c2=O)cc1`, for which the growth was 84.7% (inactive).

Consider `ClC(Cl)c1nc(-c2ccccc2)nc2cc(-c3ccccc3)nn12`, for which the growth was 94.9% (inactive).

For `CC(=O)Nc1ccc(S(=O)(=O)NC2CCCCC2)cc1`, the growth is 96% (inactive). Next, `COc1ccc(C(=O)c2cc3c(N)c(C(=O)Nc4cccc5ccccc45)sc3nc2C)cc1`: -49% (active); `N=c1c(S(=O)(=O)c2ccccc2)cc2c(=O)n3ccccc3nc2n1C1CCCC1`: 104% (inactive). For `CCCCCCCCSC1=CC(=O)C(OC)=C(OC)C1=O` the value was -10.5% (active).

Take `O=c1n(CC2CO2)c(=O)n(CC2CO2)n1CC1CO1` (centres undefined): the growth is 7.91% (active). With `COc1cccc(/C=C/C(=O)c2sc(Nc3ccc(O)cc3)nc2C)c1`, the growth is 78.8% (inactive).
